The full list was thinned out, with hits kept by preference.
C diff growth: C. difficile growth inhibitors, primary screen, HTS. growth activity, negative = inhibition, % at 16 µg/mL (by protocol). AID 1259249, 2017. Clostridium difficile clinical isolate growth, OD600, 24 h; hits give low values. 0.25% of 86,000 active;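 active = mean growth activity at or below -80% and every replicate also at or below -80%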;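 also: 0% = DMSO wells and -100% = levofloxacin 16 µg/mL wells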
Active calls of the source: *; ! = repeats disagree.

Screening CCC(=O)N1[C@H](C(=O)NC2CCCC2)[C@@H](CO)[C@@H]2Cn3c(ccc(C4=CCCC4)c3=O)[C@@H]21 returned C diff growth 0.
`O=C(Nc1ccc(C(F)(F)F)cc1)N1C[C@@H]2N[C@H](C1)C2c1ccc(-c2cccc(F)c2)cc1` (some centres not stated) gave C diff growth -99*.
COc1cccc(CN2C[C@@H]3N[C@H](C2)C3c2ccc(-c3ccccc3F)cc2)c1 (some centres not stated) was read as C diff growth -94*.
For O=C(c1ccc(F)cc1)N1CC[C@H]2[C@H](CO)Nc3ccc(C#Cc4ccccc4F)cc3[C@H]21 the results were C diff growth 69.
`CO[C@H]1CN(C)C(=O)c2cc(NC(=O)Nc3ccc(Cl)c(Cl)c3)ccc2OC[C@@H](C)NC[C@@H]1C` gave C diff growth -96*.
Screening Cc1ccc(S(=O)(=O)N(C)C[C@@H]2Oc3ccc(NC(=O)Nc4ccc(F)cc4)cc3CC(=O)N([C@H](C)CO)C[C@H]2C)cc1 returned C diff growth -3.
Screening C[C@H](CO)N1C[C@H](C)[C@@H](CN(C)Cc2ccc(C(=O)O)cc2)Oc2cc(/C=C/c3ccccc3)ccc2S1(=O)=O returned C diff growth -3.
`COCC#Cc1ccc([C@@H]2[C@@H](CO)N3CCCCN(Cc4ccccc4F)C[C@H]23)cc1` gave C diff growth 0.
For Cc1noc(C)c1NC(=O)N(C)C[C@H]1Oc2c(NC(=O)NC(C)C)cccc2C(=O)N([C@@H](C)CO)C[C@H]1C the results were C diff growth -2.
Screening COc1ccc(NC(=O)N2[C@@H]3CNC[C@H]2C3c2ccc(-c3ccc(OC)cc3)cc2)cc1 (some centres not stated) returned C diff growth -11.
Screening COc1ccc2c3c(n(C)c2c1)[C@H](CO)N(C(=O)Nc1ccc(F)cc1)CC31CCN(C(=O)Nc2ccc(F)cc2F)CC1 returned C diff growth 1.
For C[C@H](CO)N1C[C@H](C)[C@H](CN(C)Cc2ccncc2)Oc2ncc(C3=CCCCC3)cc2C1=O the results were C diff growth -2.
CCNC(=O)Nc1ccc2c(c1)C(=O)N(C)[C@@H]1CC[C@@H](CC(=O)NCC3CC3)O[C@@H]1CO2 was read as C diff growth 2.
N#Cc1cccc(-c2ccc3c(c2)[C@H]2[C@H](CCN2C(=O)c2ccncc2)[C@@H](CO)N3)c1 was read as C diff growth -3.
`O=C(C[C@@H]1CC[C@H](NC(=O)C2CCC2)[C@@H](CO)O1)NCc1ccncc1` gave C diff growth 1.
Screening Cc1ccc(S(=O)(=O)N[C@@H]2CC[C@@H](CCNC(=O)Cc3ccccn3)O[C@@H]2CO)cc1 returned C diff growth 0.
`CO[C@H]1CN(C)C(=O)c2cc(NC(=O)C3CCCCC3)ccc2OC[C@@H](C)N(C(=O)c2ccccc2)C[C@@H]1C` gave C diff growth 2.
For Cc1noc(C)c1NC(=O)Nc1cccc2c1O[C@@H](CN(C)S(C)(=O)=O)[C@@H](C)CN([C@@H](C)CO)C2=O the results were C diff growth 1.
`C[C@H]1CN([C@@H](C)CO)C(=O)c2cccc(NC(=O)Nc3ccc(F)cc3)c2O[C@@H]1CN(C)Cc1ccc(-c2ccccc2)cc1` gave C diff growth -4.
Screening OC[C@@H]1Nc2ccc(-c3ccccc3)cc2[C@@H]2[C@H]1CCN2Cc1ccccc1F returned C diff growth -7.
Screening C[C@@H]1CN([C@H](C)CO)C(=O)Cc2cc(NC(=O)CCN3CCOCC3)ccc2O[C@H]1CN(C)S(=O)(=O)c1ccc(F)cc1 returned C diff growth 1.
`COc1ccccc1C#Cc1ccc2c(c1)[C@H]1[C@H](CCN1C(=O)c1ccccc1)[C@H](CO)N2` gave C diff growth 2.
`C[C@H]1CN([C@@H](C)CO)C(=O)Cc2cc(N(C)C)ccc2O[C@@H]1CN(C)S(C)(=O)=O` gave C diff growth 7.
C[C@@H]1CCCCO[C@@H](CN(C)Cc2ccc(Cl)c(Cl)c2)[C@H](C)CN([C@H](C)CO)C(=O)c2cc(NC(=O)C3CCCCC3)ccc2O1 was read as C diff growth 3.
CCNC(=O)C[C@@H]1CC[C@@H]2[C@H](COC[C@H](O)CN2C(=O)Nc2cccc(OC)c2)O1 was read as C diff growth 2.
COCC1CC(c2ccccc2)OC(c2ccc(NC(=O)CCCCCCC(=O)O)cc2)O1 (configuration not stated) was read as C diff growth 0.
`CCC(=O)N[C@H]1CC[C@@H](CCn2cc(C3CC3)nn2)O[C@H]1CO` gave C diff growth 2.
Screening CCNC(=O)C[C@H]1CC[C@H]2[C@@H](COC[C@@H](O)CN2C(=O)Nc2ccc(C(F)(F)F)cc2)O1 returned C diff growth -102*!.
`COc1cccc(CN2C[C@@H]3N[C@H](C2)C3c2ccc(-c3ccncc3)cc2)c1` (some centres not stated) gave C diff growth -3.
`COc1cccc(C(=O)Nc2ccc3c(c2)OC[C@@H](C)N(C)C[C@@H](C)[C@H](OC)CN(C)C3=O)c1` gave C diff growth -5.
COc1cccc(-c2ccc(C3[C@@H]4CN(C(=O)C5CCCC5)C[C@H]3N4)cc2)c1 (some centres not stated) was read as C diff growth -5.
`COc1ccccc1C#Cc1ccc2c(c1)[C@@H]1[C@@H](CCN1C(=O)c1ccncc1)[C@@H](CO)N2` gave C diff growth -95*.
CCNC(=O)C[C@H]1CC[C@H]2[C@H](COc3ccc(NC(=O)Nc4cccc(Cl)c4)cc3C(=O)N2C)O1 was read as C diff growth -1.
COc1ccc(CN(C)C[C@@H]2Oc3c(NC(=O)Nc4ccc(C(F)(F)F)cc4)cccc3C(=O)N([C@H](C)CO)C[C@@H]2C)cc1 was read as C diff growth 17.
CO[C@H]1CN(C)C(=O)c2cc(NC(=O)Nc3ccc(Cl)cc3)ccc2OC[C@@H](C)NC[C@H]1C was read as C diff growth -4.
COc1ccc(C#Cc2ccc([C@@H]3[C@H]4CN(Cc5ccccc5F)CCCCN4[C@H]3CO)cc2)cc1 was read as C diff growth -94*.
Screening COc1ccc(-c2ccc(C3[C@@H]4CN(S(=O)(=O)c5cccc(C)c5)C[C@H]3N4)cc2)cc1 (some centres not stated) returned C diff growth -4.
Screening C[C@@H]1CN([C@H](C)CO)C(=O)c2cc(NC(=O)c3ccncc3)ccc2O[C@@H](C)CCCCO[C@H]1CN(C)Cc1ccc(C(=O)O)cc1 returned C diff growth -5.
For CCCNC(=O)N1C[C@H](O)COC[C@H]2O[C@@H](CC(=O)OC)CC[C@@H]21 the results were C diff growth 8.
Screening C[C@H](NC(=O)C[C@@H]1CC[C@H](NS(=O)(=O)c2cccc(F)c2)[C@H](CO)O1)c1ccccc1 returned C diff growth 7.
Screening C[C@@H]1CCCCO[C@@H](CN(C)Cc2ccc3c(c2)OCO3)[C@H](C)CN([C@H](C)CO)C(=O)c2cc(NC(=O)Nc3ccc(C(F)(F)F)cc3)ccc2O1 returned C diff growth -95*.

Compound activity deposited in PubChem by Broad Institute.
